An excerpt weighted towards active compounds, which were near 12% of everything screened.
BAZ2B block: blocks human BAZ2B; Q9UIF8; AlphaScreen BAZ2B-H3K14Ac peptide displacement; Potency, µM (titrated, usually from 114 µM), hits mostly inhibitors; 360,000 compounds, 4.4% hits; AID 504333; also: nearly all actives have a fitted effect of over 60% in size
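Protein-peptide AlphaScreen: BAZ2B 50 nM, b-H3K14Ac 50 nM, 1x PBS pH 7.4 + 0.01% Tween-20. Preincubation 30 min RT; cpd 30 min RT (top 110 uM); beads 20 min RT, light-protected.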
PLK1 PBD block: inhibitors of human PLK1 polo-box domain binding. P53350. Plk1 PBD binding of FITC phosphopeptide, fluorescence polarization. Potency, µM, hits mostly inhibitors. 360,000 compounds, 2.8% hits; also: series mostly up to about 57 µM; nearly all actives have a fitted effect of over 65% in size
Sfp inh: inhibitors of Bacillus subtilis Sfp phosphopantetheinyl transferase; 310,000 compounds, 3.5% hits; Biochemical Sfp PPTase activity, qHTS; Q9F4F7; Potency, µM, actives largely listed as inhibitors;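 also: the enzyme is Sfp with the accession as filed and its product quenches rhodamine fluorescence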
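Fluorescence-quenching assay: 15 nM Sfp-PPTase preincubated 15 min at room temperature with compound, then 5 uM rhodamine-CoA and 12.5 uM BHQ-2-labelled YbbR peptide added. Fluorescence (ex 525/em 598 nm) read at start and after 30 min; difference gives rate.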
G9a block: inhibitors of human histone lysine methyltransferase G9a | G9a H3K9 monomethylation, AlphaScreen, 2 h | Potency, µM (top dose mostly 102 µM), actives largely listed as inhibitors | 350,000 compounds, 8.8% hits | AID 504332; also: nearly all actives have a fitted effect of over 75% in size
Target sequence (Q96KQ7 913-1193 limits assumed): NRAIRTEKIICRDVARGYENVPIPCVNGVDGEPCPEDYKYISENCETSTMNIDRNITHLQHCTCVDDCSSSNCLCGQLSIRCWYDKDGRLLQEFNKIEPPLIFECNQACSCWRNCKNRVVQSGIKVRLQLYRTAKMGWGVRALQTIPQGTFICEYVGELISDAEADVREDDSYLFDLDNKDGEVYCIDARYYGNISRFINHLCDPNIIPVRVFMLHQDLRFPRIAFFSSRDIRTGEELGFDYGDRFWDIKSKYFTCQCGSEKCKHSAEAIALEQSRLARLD
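Using a bead-based AlphaScreen, monomethylated H3K9 product from 2 h room-temperature reactions (G9a 20 nM, peptide 500 nM, SAM 20 uM) was detected with 0.5 ug/mL rabbit anti-H3K9me1 antibody.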
JMJD2A Tudor inh: inhibitors of human JMJD2A Tudor domain | Potency, µM (doses to about 114 µM), most hits filed as inhibitors | AlphaScreen JMJD2A-Tudor / H3K4me3 peptide binding | 390,000 compounds, 4.4% hits | O75164; also: nearly all actives have a fitted effect of over 50% in size
HP1b binding inh: inhibitors of HP1-beta chromodomain binding to methylated histone tails | 390,000 compounds, 0.56% hits | Potency, µM (doses to about 114 µM), hits mostly inhibitors | AID 540317 | AlphaScreen HP1-beta / biotin-H3K9me3 peptide binding; also: nearly all actives have a fitted effect of over 70% in size
Target sequence (P83916 whole entry, looked up): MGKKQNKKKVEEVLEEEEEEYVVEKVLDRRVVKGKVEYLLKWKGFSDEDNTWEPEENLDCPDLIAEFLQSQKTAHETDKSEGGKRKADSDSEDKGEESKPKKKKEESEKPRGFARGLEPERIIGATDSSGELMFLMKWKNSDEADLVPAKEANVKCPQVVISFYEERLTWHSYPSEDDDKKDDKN
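AlphaScreen: HP1-beta (50 nM) preformed 30 min with biotin-H3(1-18)K9me3 peptide (50 nM) in PBS pH 7.4, 0.01% Tween-20. Compound added for 30 min at RT, then streptavidin donor/nickel chelate acceptor beads (10 ug/mL) for 30 min.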
Each line names hits and unclear results; the compound was inactive in the other large screens. Calls follow the shape of the dose curve; as a rule, active = well fitted curve in the direction sought with a large enough effect; inconclusive = small, poorly fitted or top-dose-only effect, or another doubt; inactive = no such curve, though single readings can be large; an effect the other way counts as inactive or inconclusive.

Cc1cc(OC(=O)c2c(C)cc(OC(=O)c3c(C)cc(O)cc3O)cc2O)cc(O)c1C(=O)O	PLK1 PBD block 30µM (no result: BAZ2B block, Sfp inh, G9a block)
Cc1ccc(S(=O)(=O)N/N=C\c2cn(CC(N)=O)c3ccccc23)cc1C	BAZ2B block inconclusive, G9a block 79µM
Cc1nnc(C)n1/N=C/c1cc(Br)ccc1O	G9a block 10µM, JMJD2A Tudor inh 28µM
CCc1nc(CN2CCCC(C(=O)c3ccc4c5c(cccc35)CC4)C2)c(C)[nH]1 (stereo unspecified)	BAZ2B block inconclusive, G9a block inconclusive, JMJD2A Tudor inh inconclusive
S=C(N=Nc1ccccc1)NNc1ccccc1	BAZ2B block 35.5µM, G9a block 10µM, JMJD2A Tudor inh 25.1µM, HP1b binding inh 15.8µM
O=C1CNC(=O)/C1=C/c1ccc(Br)cc1	PLK1 PBD block 7.5µM (no result: G9a block)
Cc1ccc(/C=C2\SC(=S)N(CC3CCCO3)C2=O)o1 (stereo unspecified)	BAZ2B block 32µM, PLK1 PBD block 24µM, Sfp inh 10µM, G9a block 5.6µM, JMJD2A Tudor inh 35µM, HP1b binding inh 32µM
CCCCCCOc1ccc(C(=O)NCCCn2ccnc2)cc1	none
CC(=O)N1N=C(c2ccc(C)o2)CC1c1cccc(F)c1 (stereo unspecified)	Sfp inh 40µM, HP1b binding inh inconclusive (no result: G9a block)
O=c1c2c(-c3ccc(Cl)cc3)csc2ncn1/N=C/c1cccc([N+](=O)[O-])c1O	BAZ2B block 50µM, PLK1 PBD block inconclusive, G9a block 40µM, JMJD2A Tudor inh 40µM
O=C(CCCSc1nnc(-c2cccs2)n1CC1CCCO1)c1ccccc1 (stereo unspecified)	JMJD2A Tudor inh 79µM
COc1ccc(CNC(=O)Cn2c(=O)n3nc(-c4ccc(OC)cc4)nc3c3ccccc32)cc1	none (no result: PLK1 PBD block, Sfp inh)
Cc1cc2c(cc1S(=O)(=O)CCC(=O)NCCc1ccccc1)OCC(=O)N2	none
O=c1oc2cc([N+](=O)[O-])ccc2nc1/C=C(\O)c1cccc(Br)c1	BAZ2B block inconclusive, G9a block 20µM, JMJD2A Tudor inh inconclusive
O=[N+]([O-])c1ccc(-c2cc(-c3ccncc3)nc3ccc4ccccc4c23)cc1	BAZ2B block inconclusive, G9a block 45µM
O=C(CCN1C(=O)/C(=C/c2ccco2)SC1=S)Nc1ccc(O)cc1C(=O)O	BAZ2B block 50µM, G9a block 28µM, JMJD2A Tudor inh 28µM, HP1b binding inh 18µM
O=C(CSc1nnc2n1CCCN2)c1ccc([N+](=O)[O-])cc1	PLK1 PBD block inconclusive, G9a block 39.8µM, JMJD2A Tudor inh inconclusive
CN(C)Cc1c(O)ccc2c(=O)c(-c3ccc(Cl)cc3)coc12	JMJD2A Tudor inh inconclusive (no result: G9a block)
CN(C)c1ccc(C=C2C=C(c3ccccc3)OC2=O)cc1	none (no result: BAZ2B block, Sfp inh, G9a block, JMJD2A Tudor inh, HP1b binding inh)
Cc1cnc(CNc2nc(-c3ccccc3C)nc3ccccc23)cn1	none (no result: BAZ2B block, PLK1 PBD block, JMJD2A Tudor inh, HP1b binding inh)
C=CC1=C2C=C(C3CC3)N(CCCCO)C=C2C(=O)C(C)(OC(=O)c2ccco2)C1=O (stereo unspecified)	none (no result: BAZ2B block, PLK1 PBD block, G9a block, JMJD2A Tudor inh, HP1b binding inh)
Cc1ccc2cc(C#N)c(NCCCNC(=O)C3CCCO3)nc2c1 (stereo unspecified)	Sfp inh 79µM, G9a block inconclusive
Cc1ccc(C(=O)/C=C/C(=O)O)cc1	PLK1 PBD block inconclusive, Sfp inh 13µM, G9a block 10µM
Cc1ccc(C(=O)/C=C/NNC(=O)c2ccccc2O)cc1	BAZ2B block 50µM, JMJD2A Tudor inh inconclusive
CN(C(=O)COC(=O)C1(C)CC1(Cl)Cl)c1c(N)n(Cc2ccccc2)c(=O)[nH]c1=O (stereo unspecified)	G9a block inconclusive (no result: Sfp inh)
O=C(c1ccncc1)N(Cc1ccccc1)Cc1nc2ccccc2c(=O)[nH]1	none
Cc1ccc(Sc2ncccc2C(=O)NCc2cc([N+](=O)[O-])ccc2O)c(C)c1	BAZ2B block 35µM (no result: G9a block)
COc1ccc(Cn2c3nc4ccccc4nc3c3c(=O)n(Cc4ccco4)c(C)nc32)cc1	BAZ2B block 50.1µM, Sfp inh 7.94µM, G9a block inconclusive (no result: PLK1 PBD block, JMJD2A Tudor inh, HP1b binding inh)
C=CCSC1=Nc2cc(OC)c(OC)cc2C2=NC(=O)CN12	G9a block 50µM
CO/N=C/C=C1/N(C)c2ccccc2C1(C)C	BAZ2B block inconclusive, G9a block 50.1µM
CCCCc1nc2c(c3c1C[C@H](C)OC3)CN(S(=O)(=O)c1ccccc1C(=O)OC)CC2	none (no result: BAZ2B block, PLK1 PBD block, G9a block, JMJD2A Tudor inh, HP1b binding inh)
COc1cc(C2Nc3ccccc3-c3nnc(SCc4ccc(C)cc4)nc3O2)cc(OC)c1O (stereo unspecified)	BAZ2B block inconclusive, G9a block 7.08µM, JMJD2A Tudor inh inconclusive (no result: PLK1 PBD block, Sfp inh)
O=C(CSc1nc(-c2ccc(F)cc2)cc(C(F)(F)F)n1)NCc1ccco1	PLK1 PBD block 3µM, HP1b binding inh inconclusive
Cc1ccc(-c2[nH]ncc2/C=N/n2c(COc3ccccc3)nc3ccccc3c2=O)cc1	none
Cc1cc(NC(=O)Cn2c(=O)n(Cc3ccccc3)c(=O)c3ccccc32)no1	Sfp inh 25µM
COCCN(C(=O)c1ccc(C#N)cc1)c1c(N)n(Cc2ccccc2)c(=O)[nH]c1=O	none (no result: Sfp inh)
O=C(Nc1ccc(Cl)c(S(=O)(=O)N2CCCCC2)c1)c1ccncc1	G9a block 56µM (no result: Sfp inh)
Cc1ccc(S(=O)(=O)c2cnc(SCC(=O)Nc3ccccc3C(F)(F)F)[nH]c2=O)cc1C	none (no result: PLK1 PBD block, Sfp inh)
CN1CCN(c2ncc3nc(-c4cccs4)c(=O)n(CCc4ccccc4)c3n2)CC1	none (no result: BAZ2B block, PLK1 PBD block, JMJD2A Tudor inh, HP1b binding inh)
CC1(C)C2CCC(C2)C1(C)NC(=O)CN1CCN(Cc2ccccc2)CC1 (stereo unspecified)	BAZ2B block 28µM, Sfp inh inconclusive, G9a block 5.6µM, JMJD2A Tudor inh 1.4µM, HP1b binding inh 16µM
COc1ccccc1NC(=O)C(C/C=C(/C)Cl)C(C)=O (stereo unspecified)	PLK1 PBD block 29.9µM
COc1cc(OC)c(C(=O)/C=C/c2ccccc2)c(O)c1O	BAZ2B block inconclusive, JMJD2A Tudor inh inconclusive
O=Cc1c[nH]c2ccc(S(=O)(=O)N3CCCCC3)cc12	none (no result: BAZ2B block, Sfp inh, G9a block, JMJD2A Tudor inh, HP1b binding inh)
CCc1ccc(NC(=O)CSc2nc(C)c(C(=O)Nc3ccccc3)c(-c3ccc(OC)c(OC)c3)c2C#N)cc1	none (no result: PLK1 PBD block, Sfp inh)
COC(=O)C/C=C\[C@H](C)[C@@H](OCc1ccccc1Br)C(C)C	none (no result: BAZ2B block, PLK1 PBD block, G9a block, JMJD2A Tudor inh, HP1b binding inh)
CC(=O)Nc1ccc2c(c1)OCCOCCOc1cc(NC(C)=O)ccc1OCCO2	G9a block 50.1µM
CCOC(=O)/C(C#N)=C\c1ccc(OCC(=O)Nc2ccc(C)cc2C)c(OC)c1	none
CCN1C(=NCCOC)N[C@@H](c2cccc(C(F)(F)F)c2)C(C(=O)OC)=C1C	BAZ2B block inconclusive, JMJD2A Tudor inh 15.8µM (no result: G9a block)
O=C(CCn1cnc2ccccc21)N/N=C/c1ccccc1O	PLK1 PBD block 8.44µM
O=C(O)Cn1c2c(c3ccccc31)CSc1ccc(Cl)cc1-2	BAZ2B block inconclusive, PLK1 PBD block 13µM, Sfp inh 20µM, G9a block inconclusive, JMJD2A Tudor inh inconclusive
COCCCn1c(=O)/c(=C\c2ccccc2OC(F)F)s/c1=C(/C#N)C(N)=O	none
Cc1cc(=O)n2c(C(=O)Nc3ccc(C)c(Cl)c3)c(C(=O)Nc3ccccc3)sc2n1	G9a block inconclusive (no result: PLK1 PBD block, Sfp inh)
